The assay addresses SHP2 N-SH2 domain T42A. Briefly: log2 enrichment relative to wild-type ITIM peptide; higher = stronger binding.

The text below walks through data of the supplement of paper PMC10369915.

B1: PD-1 ITIM pTyr223 peptide variant F219P (peptide)
chain: VPSVDYGELDF
B1 came in with a log2 enrichment of 0.209.

B2: PD-1 ITIM pTyr223 peptide variant L226P (peptide)
chain: VFSVDYGEPDF
B2: the log2 enrichment was -0.564.

B3: PD-1 ITIM pTyr223 peptide variant V221P (peptide)
chain: VFSPDYGELDF
B3: the log2 enrichment is -1.23.

B4: PD-1 ITIM pTyr223 peptide variant D227P (peptide)
chain: VFSVDYGELPF
Consider B4, for which the log2 enrichment is -1.19.

B5: PD-1 ITIM pTyr223 peptide variant E225M (peptide)
chain: VFSVDYGMLDF
Molecule B5 displayed a log2 enrichment of -0.596.

B6: PD-1 ITIM pTyr223 peptide variant V218P (peptide)
chain: PFSVDYGELDF
B6 came in with a log2 enrichment of 0.0339.

B7: PD-1 ITIM pTyr223 peptide variant F228P (peptide)
chain: VFSVDYGELDP
Molecule B7 gave a log2 enrichment of -1.6.

B8: PD-1 ITIM pTyr223 peptide variant D227M (peptide)
chain: VFSVDYGELMF
B8 displayed a log2 enrichment of -0.781.

B9: PD-1 ITIM pTyr223 peptide variant G224P (peptide)
chain: VFSVDYPELDF
Turning to B9, the log2 enrichment is 1.75.

B10: PD-1 ITIM pTyr223 peptide variant D222P (peptide)
chain: VFSVPYGELDF
The molecule B10 showed a log2 enrichment of 1.61.
